Screens (PubChem)
Shiga inhibitor: blocks Shiga toxin action in Vero cells. Vero cells, Shiga toxin protein synthesis inhibition reporter. inhibition, % at 38.7 µM. 9.2% of 290,000 active; in the data active = inhibition mostly above about 28%, no sharp cut-off; inactive = mostly below about 43%
CHX counter: counter-screen for Shiga toxin inhibitors: cycloheximide protein synthesis inhibition; cell reporter, cycloheximide protein synthesis inhibition counterscreen; 12% of 300,000 active; AID 2314; max response, %; in the data active = max response mostly above about 13%, no sharp cut-off; inactive = mostly below about 14%; note: read at 38.3 µM for the half of the compounds with a filed dose
NS1 inh: influenza NS1 inhibition. Potency, µM (highest dose often 46.1 µM). AID 2326. 0.4% of 270,000 active; calls by dose curve; note: actives are rising curves; nearly all actives have a fitted effect of over 50% in size
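S. cerevisiae expressing influenza A NS1, grown in glucose, washed, then diluted 1:100 into pH 6.0 -URA galactose medium with 23 nl compound. Growth recovery read as OD600; NS1-free strain serves as control.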
Pf growth 96h: P. falciparum growth inhibition at 96 hours. AID 504834. 6.9% of 320,000 active. P. falciparum luciferase reporter growth, 96 h. Potency, µM (highest dose often 28.7 µM), hits mostly inhibitors
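Parasite growth measured via integrated firefly luciferase reporter in P. falciparum. Infected erythrocytes at 2% hematocrit, 0.05% parasitemia final were treated 96 hours at 37 C under 5% CO2, and luminescence was read.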
SARS PLpro yeast: SARS-CoV PLP inhibition in yeast; Potency, µM (titrated, usually from 32.9 µM), most hits filed as activators; 0.19% of 330,000 active; S. cerevisiae expressing SARS-CoV PLpro, growth rescue; calls by dose curve; note: nearly all actives have a fitted effect of over 55% in size
Pf growth 48h: inhibits P. falciparum growth in the first generation, 48 h; P. falciparum luciferase growth in erythrocytes, 48 h; Potency, µM (top dose mostly 28.7 µM), most hits filed as inhibitors; 5.9% of 310,000 active
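Parasite viability was followed by luminescence of a genomically integrated firefly luciferase. Cultures held 0.1% parasitemia at 2% hematocrit (final), incubated under 5% CO2 at 37 C.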
Each line names hits and unclear results; the compound was inactive in the other large screens. This is a sample that favours compounds with a hit; in the whole collection about 21% have one here. Unless noted, calls come from the whole dose curve; as a rule, active = well fitted inhibition curve with a large enough effect; inconclusive = small, poorly fitted or top-dose-only effect, or another doubt; inactive = no such curve, though single readings can be large or run the other way.

COc1ccc(C(O)(C2CCCCC2)C(CN2CCOCC2)c2ccccc2)cc1 (stereo not given)	Pf growth 48h inconclusive
O=C(Nc1nnc(-c2ccccc2F)s1)c1cccnc1	Shiga inhibitor 45, CHX counter 23 (no result: NS1 inh)
COc1ccc(NC(=O)CCN2CCOCC2)c(OC)c1	none
Nc1cc(-c2ccccc2)ccc1O	Shiga inhibitor 29, CHX counter 37, Pf growth 96h 12µM, SARS PLpro yeast inconclusive, Pf growth 48h inconclusive
C=CCn1c(=O)c2ccccc2n2c(SCc3nc4ccccc4s3)nnc12	Shiga inhibitor 131, CHX counter 45 (no result: Pf growth 96h)
O=C(COc1ccccc1Cl)Nc1ccc(Cl)cn1	Shiga inhibitor 63, CHX counter 39, Pf growth 96h 10µM
N#CC(Cc1ccc(OC(F)F)cc1)c1nc2ccccc2[nH]1 (stereo not given)	Shiga inhibitor 66, CHX counter 26
c1ccc(Nc2ccccc2)cc1	none (no result: Shiga inhibitor, CHX counter, NS1 inh)
COc1ccc(NC(=O)CN2c3cccc4cccc(c34)S2(=O)=O)c(OC)c1	CHX counter 14, Pf growth 48h inconclusive (no result: Pf growth 96h)
CCS(=O)CCSc1nc2ccccc2s1 (stereo not given)	Shiga inhibitor 121, CHX counter 32
NC(=O)c1c(NC(=O)c2ccccc2F)sc2c1CCCC2	Shiga inhibitor 83.1, CHX counter 48.9
O=C(Nc1ccc(CSc2ccccc2)cc1)c1ccco1	Shiga inhibitor 96, CHX counter 46
COCCn1c(SCC(=O)NC(C)c2ccccc2)nc2ccccc21 (stereo not given)	none
CCC(CO)Oc1cc(NCc2ccccc2Cl)c2ncn(C(C)C)c2c1 (stereo not given)	Pf growth 96h inconclusive, Pf growth 48h 3.3µM (no result: Shiga inhibitor, CHX counter, NS1 inh)
CC1CN(C(=O)c2ccccc2OCc2ccccc2Cl)CC(C)O1 (stereo not given)	Pf growth 96h inconclusive, Pf growth 48h inconclusive (no result: Shiga inhibitor, CHX counter, NS1 inh)
CN(Cc1cn(-c2ccccc2)nc1-c1ccc(Cl)cc1)C(=O)CCC(=O)O	Pf growth 96h inconclusive
CCCNC(=O)N1[C@H]2CC[C@@H]1C(C(=O)OC)=C(c1ccc(Cl)c(C(F)(F)F)c1)C2	Pf growth 96h inconclusive, Pf growth 48h inconclusive (no result: Shiga inhibitor, CHX counter, NS1 inh)
CC(=O)c1cccc(NC(=O)c2onc(C)c2Cl)c1	CHX counter 17.4, Pf growth 96h inconclusive (no result: Pf growth 48h)
O=C(C1=COCCO1)N1CCN(C(c2ccccc2)c2ccccc2)CC1	Pf growth 96h inconclusive, Pf growth 48h inconclusive
COc1cccc(C(=O)CC(C(=O)O)c2ccc(F)cc2)c1 (stereo not given)	none (no result: NS1 inh)
COc1ccc(C(CCO)NC(=O)c2cccs2)cc1OC (stereo not given)	Pf growth 96h inconclusive
COc1cc(CC(C#N)(CO)c2nc3ccccc3[nH]2)ccc1OC(F)F (stereo not given)	Pf growth 48h inconclusive
O=C(Cc1ccccc1)Nc1nnc(-c2ccco2)s1	Shiga inhibitor 135, CHX counter 34, Pf growth 96h inconclusive
Cc1cccn2c(=O)c3cc(C(=O)N4CCCCC4C)sc3nc12 (stereo not given)	none (no result: Shiga inhibitor, CHX counter, NS1 inh)
Clc1cccc(OCc2nc(-c3ccncc3)no2)c1	CHX counter 33.8
OCC1(Cc2ccccc2C(F)(F)F)CCN(Cc2ccccc2)CC1	Pf growth 96h inconclusive, Pf growth 48h 12µM
COC(=O)Nc1ccc(S(=O)(=O)N2CCC(C(=O)NCc3ccc4c(c3)OCO4)CC2)cc1	none (no result: Shiga inhibitor, CHX counter, NS1 inh, Pf growth 96h, Pf growth 48h)
CCC(=O)N1N=C(c2cccs2)CC1c1ccc(C)cc1 (stereo not given)	Pf growth 96h inconclusive
CCOC(=O)Cc1csc(NC(=O)c2cc(OC)cc(OC)c2)n1	none
Cc1cc(NC(=O)C(C)SCC(=O)Nc2nc3c(F)cc(F)cc3s2)no1 (stereo not given)	Pf growth 96h inconclusive, Pf growth 48h inconclusive (no result: Shiga inhibitor, CHX counter, NS1 inh)
COC(=O)c1ccccc1NC(=O)Nc1cc(C)ccn1	Pf growth 96h inconclusive
C/C(=N\NC(=O)C1CC1)c1cccs1	none
CCOC(=O)c1cc(-c2ccc(F)cc2)n(CCC(=O)NC2CCN(Cc3ccccc3)CC2)c1C	Pf growth 96h inconclusive, Pf growth 48h inconclusive (no result: NS1 inh)
Cc1ccc(S(=O)(=O)NC(=O)CSc2nc3ccccc3s2)cc1	none
CCOC(=O)N1CCC(N2C(=O)c3ccc(C(=O)NCCOC)cc3C2=O)CC1	Pf growth 96h inconclusive
CC[C@@H](CCC=C(C)C)C(=O)N(Cc1ccccc1)c1ccccc1	Pf growth 96h inconclusive, Pf growth 48h 8.3µM (no result: Shiga inhibitor, CHX counter, NS1 inh)
Cc1nn(CC(=O)NC(=O)NC2CCCC(C)C2C)c(=O)c(C#N)c1C (stereo not given)	Pf growth 48h inconclusive (no result: Shiga inhibitor, CHX counter, NS1 inh, SARS PLpro yeast)
Nc1c(C(=O)OCc2ccccc2)c2nc3ccccc3nc2n1Cc1cccs1	Pf growth 96h 15µM (no result: Pf growth 48h)
O=C(NCC1CCCO1)c1ccccc1-c1nc(-c2ccc(Cl)cc2)no1 (stereo not given)	CHX counter 12
COc1cccc(CN2CCCCC2c2cccnc2)c1 (stereo not given)	Pf growth 48h inconclusive
N#CC1(c2ccc(NC(=O)c3ccccc3)cc2)CCCC1	Shiga inhibitor 135, CHX counter 47
Cc1ccc(NC(=O)NCc2ccccn2)cc1	Shiga inhibitor 75, CHX counter 35, Pf growth 96h inconclusive
CCC(CO)Oc1cc(NCc2ccccc2F)c2ncn(C(C)C)c2c1 (stereo not given)	Pf growth 96h 4.7µM, Pf growth 48h 5.2µM (no result: Shiga inhibitor, CHX counter, NS1 inh)
COc1ccc(CN2CCC(=O)N([C@H](CO)CC(C)C)CC2)cc1	none
Cc1ccc(C(C)C)c(OCc2nc(-c3nonc3N)no2)c1	Shiga inhibitor 100.9, CHX counter 28.1, Pf growth 96h 4.65µM (no result: Pf growth 48h)
COc1ccc(Nc2cc(C)c3c(O)cccc3n2)cc1	CHX counter 32, Pf growth 96h 1.7µM, Pf growth 48h 2.3µM
Cc1ccc(-n2c(=S)[nH]c3c(oc4ccccc43)c2=O)cc1C	Shiga inhibitor 27, CHX counter 13
CC(=O)NC(CC(=O)OCC(=O)c1c(N)n(CC(C)C)c(=O)n(C)c1=O)c1ccccc1 (stereo not given)	Pf growth 96h 9.3µM, Pf growth 48h 12µM (no result: Shiga inhibitor, CHX counter, NS1 inh)
O=C(O)c1ccc2c(c1)C(=O)N([C@]1(C(=O)O)C[C@H]1c1ccccc1)C2=O	Pf growth 48h inconclusive (no result: NS1 inh)
COC(=O)C1=C(NC(=O)c2cccc(C)c2)CCS1	none (no result: Shiga inhibitor, CHX counter, Pf growth 96h, SARS PLpro yeast, Pf growth 48h)
CCCCC(O)(c1ccccc1)C(CN1CCOCC1)c1ccccc1 (stereo not given)	Pf growth 48h inconclusive
Cc1oc(-c2ccccc2Cl)nc1CN1CCCCC1c1cccnc1 (stereo not given)	Pf growth 96h inconclusive, Pf growth 48h 12µM
CCN(C(C)=O)c1nnc(CSc2nc3ccccc3s2)s1	Shiga inhibitor 157, CHX counter 25
COCCn1c(-c2cccs2)csc1=Nc1cccnc1	Pf growth 96h inconclusive
CCn1nnnc1NCc1c(OC)ccc2ccccc12	Pf growth 96h inconclusive (no result: NS1 inh)
CC(Oc1ccc([N+](=O)[O-])cc1)C(=O)NCC1CCCO1 (stereo not given)	none
Cc1cc(C)cc(N(CC(=O)NCc2ccc3c(c2)OCO3)C(=O)CCC(=O)Nc2ccccn2)c1	Pf growth 96h inconclusive, Pf growth 48h 1.3µM
CCSc1ccccc1-c1nc(-c2ccncc2)no1	CHX counter 26, Pf growth 48h inconclusive
Cc1cccc2c1-c1sc(C(=O)Nc3cccnc3)cc1CO2	Shiga inhibitor 42, CHX counter 19, Pf growth 48h inconclusive
CC1CCC(NS(=O)(=O)c2ccc(Cl)nc2)CC1 (stereo not given)	none (no result: Shiga inhibitor, CHX counter, NS1 inh)
COc1cccc(CN2CCC(Oc3ccc(C(=O)NCc4ccccn4)cc3)CC2)c1O	Pf growth 96h 6.6µM, Pf growth 48h inconclusive
Cc1ccc(S(=O)(=O)N2CCN(C(=O)CCn3nc(C)c(C)c3C)CC2)cc1C	none
CCn1ncc(/C=N/N=C2\CCC3C4CCc5cc(O)ccc5C4CCC23C)c1C (stereo not given)	Pf growth 96h 1.65µM (no result: Pf growth 48h)
